# Laboratory results published in PubChem BioAssay.
# Several values for one entry are separate records, joined by “and”; a condition that tells them apart may be missing. Equal values may be shown once. Unmarked numbers belong to inactive results. Activity calls are given as the source filed them.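 The calls were made as follows: active = inhibition at or above 50% relative to wild type and mutant plate controls; inactive = inhibition below 50%.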
# Assay: inhibitors of Chlamydomonas gravitaxis, primary screen, whole organism, Chlamydomonas reinhardtii, WT vs cilia-less mutant, absorbance, 96-well (AID 463189);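 also: 0% = wild type cc124 cells in DMSO and 100% = ciliumless bld1 mutant cells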
# Conditions: OD600 absorbance, 2 days, at 10 µM, stronger effect = higher value
row,SMILES,inhibition
1,N=C(N)SCCc1cccc(CCSC(=N)N)c1,2.04%
2,CN1CCN(C2Cc3ccccc3Sc3ccc(Cl)cc32)CC1 (stereo not given),30.5%
3,CCN(CC)CCOC(=O)c1ccc(N)cc1,-0.871%
4,CC(C)(C)NCC(O)COc1cccc2[nH]c(=O)[nH]c12 (stereo not given),3.61%
5,COc1ccc2c(c1)c(CC(=O)N1CCOCC1)c(C)n2C(=O)c1ccc(Cl)cc1,6.6%
6,O=C(CCc1ccc(O)cc1)c1c(O)cc(O)cc1O,-0.519%
7,O=[N+]([O-])c1ccc(CSc2ncnc3c2ncn3[C@@H]2O[C@H](CO)[C@H](O)C2O)cc1 (stereo not given in full),-2.08%
8,CC(C)NC[C@H](O)COc1cccc2[nH]ccc12,-3.11% and 2.85%
9,c1cc(CN2CCCCC2)cc(OCCCNc2nc3ccccc3s2)c1,26.8%
10,NCCCCN,-2.36%
11,CN(C)CC[C@@H](c1ccc(Cl)cc1)c1ccccn1,32.3%
12,CC(=O)NCCc1c[nH]c2ccc(O)cc12,-4.58%
13,O=c1[nH]c(=O)n([C@H]2C[C@H](O)[C@@H](CO)O2)cc1Br,2.45%
14,CC1(C)C(=O)N(CCN2CCC(C(=O)c3ccc(F)cc3)CC2)c2ccccc21,5.57%
15,O=C(c1cc(O)c(O)c([N+](=O)[O-])c1)c1ccccc1F,-0.57%
16,CCCCCCCCCCCCCCCCCC(=O)NCC(COP(=O)([O-])OCC[N+](C)(C)C)OCC (stereo not given),9.71%
17,Oc1cc(O)cc(/C=C/c2ccc(O)c(O)c2)c1,0.047%
18,OC[C@H]1O[C@@H](n2cnc3c(N[C@H]4CC5CCC4C5)ncnc32)[C@H](O)[C@@H]1O (stereo not given in full),2.84%
19,Cc1cn([C@H]2C[C@@H](N=[N+]=[N-])[C@@H](CO)O2)c(=O)[nH]c1=O,-6.23%
20,O=C1c2ccccc2-c2n[nH]c3cccc1c23,34.8%

row,SMILES,inhibition
1,COC1(C2=NCCN2)COc2ccccc2O1 (stereo not given),7.5%
2,S=C(S)N1CCCC1,21.2%
3,C1CCC(N=C(NC23CC4CC(CC(C4)C2)C3)N2CCOCC2)CC1,2.95%
4,NC(N)=NC(=O)Cc1c(Cl)cccc1Cl,4.12%
5,O=C(O)C1CN(CCCP(=O)(O)O)CCN1 (stereo not given),-0.924%
6,N=C(N)c1ccc(N)cc1,28.5%
7,C[n+]1cc2c3c(ccc2c2ccc4cc5c(cc4c21)OCO5)OCO3,145% (active)
8,CCCCCCCC/C=C\CCCCCCCC(=O)NCCO,-7.05%
9,O=c1c(-c2ccc(O)cc2)coc2cc(O)cc(O)c12,-5.08%
10,CN1CCc2cc(O)c(O)cc2C(c2ccccc2)C1 (stereo not given),2.5%
11,CC(N)=NCCCC[C@@H](N)C(=O)O,7.31%
12,O=C(Nc1cccc(C(=O)Nc2ccc(S(=O)(=O)O)c3cc(S(=O)(=O)O)cc(S(=O)(=O)O)c23)c1)Nc1cccc(C(=O)Nc2ccc(S(=O)(=O)O)c3cc(S(=O)(=O)O)cc(S(=O)(=O)O)c23)c1,1.9%
13,CN1C2CCC1CC(NC(=O)c1nn(C)c3ccccc13)C2 (stereo not given),10.7%
14,COC(=O)c1c(-c2cc(OC)c(OC)c(OC)c2)c2ccc(OCc3ccccn3)cc2c(=O)n1-c1ccc(N)cc1,2.92%
15,COCc1nc2c([nH]1)c(=O)n(C)c(=O)n2CC(C)C,1.31%
16,CSC(N)=NCCC[C@H](N)C(=O)O,9.75%
17,COc1cc2nc(N3CCN(C(=O)OCc4ccccc4)C(C(=O)NC(C)(C)C)C3)nc(N)c2cc1OC (stereo not given),-7.21%
18,NC1(C(=O)O)CCCCC1,-2.27%
19,O=C(O)C1CCNCC1,4.95%
20,COc1ccccc1N1CCN(CCCCNS(=O)(=O)c2cccc3c(N(C)C)cccc23)CC1,-0.327%
